# Test results published in PubChem BioAssay AID720534 (National Center for Advancing Translational Sciences (NCATS), 2013).
# Out of some 1,600 compounds screened, about 990 (62%) were called active. Inconclusive results (about 30%) are left out. The set was probably picked from earlier hits. This is one part of a sample in which actives are shown more often than they occur. The call rests on the fitted dose curve; in most records, active means well fitted inhibition curve with a large enough effect; inconclusive means small, poorly fitted or top-dose-only effect; inactive means no such curve, though single readings can be large or run the other way.
# Assay: qHTS for Inhibitors of TGF-b: Confirmation of Cherry Picks; further: nearly all actives have a fitted effect of over 65% in size
# Conditions: HepG2 CAGA-GFP TGF-b reporter, GFP fluorescence, 18 h; cells stimulated with TGF-beta, 500 pg/mL
# From the text: TGF-b is a main component in the TGF-b signaling pathway which plays diverse roles in cellular and development pathways. TGF-b is mediated through transcription factors called "Smads". Although the Smad-dependent pathway is the primary canonical TGF-b signaling mode, TGF-b1 can also activate alternative signaling pathways, including those involving MAPK (ERK, JNK and p38). This interaction may mediate or enhance Smad-dependent responses, or can exert Smad-independent effects. The complexity of this signaling cascade allows the TGF-b superfamily to perform unique, overlapping or redundant functions. We believe that targeting the TGF-beta pathway at the Smad-transcription factor level may eliminate the consequences of disrupting the entire pathway and offer specificity without affecting other signaling pathways. Smad3 is the primary transducer of TGF-b's signals and Smad3 regulates many functions attributed to TGF-b signaling. We hypothesize that Smad3 inhibitors will selectively eliminate Smad3-specific TGF-beta signals without undesired off-target effects. We aim to identify Smad3-small molecule antagonists using a quantitative high throughput screening (qHTS) approach. In this assay, hits identified from the primary screen were re-tested. MH087449NIH Chemical Genomics Center [NCGC] NIH Molecular Libraries Probe Centers Network [MLPCN] MLPCN Grant: MH087449 Assay Submitter (PI): Sushil Rane, National Institute of Diabetes and Kidney Diseases
# Suspensions of trypsinized HEPG2 CAGA-GFP cells were dispensed into white, tissue culture-treated, solid 1536-well plates at 5uL/well (1000 cells/well final concentration) in DMEM medium supplemented with 1% FBS. Plates were incubated at 37 degrees C for 2 hours, after which 23 nL of compounds or DMSO were delivered to each well using a pin tool. One uL of recombinant TGF-beta in DMEM (1% FBS) was then dispensed (500 pg/mL final concentration), and plates were incubated at 37 degrees C for 18 hours. The plates were measured on an Acumen eX3 Explorer plate reader for GFP fluorescence (ex488/em500-530). GFP values were calculated by determining the mean GFP fluorescence of individual cells, and compiling these values for each well to determine a total well GFP signal. The %Activity was determined from the corrected fluorescence values. A titration of the known TGF-B inhibitor SB431542 was included to monitor plate performance, while unstimulated HEPG2 (-TGF-B) control wells were used to normalize %Activity of identified inhibitors; unstimulated wells corresponded to 100%Activity (full inhibition), while stimulated cell controls (+DMSO) were used to normalize 0%Activity (no inhibition). Concentration-response curves were fitted to the signals arising from the resulting fluorescence. The concentration-effect curves were then classified based on curve quality (r2), response magnitude and degree of measured activity, and compounds were subsequently categorized based on their curve class.
# Potency means the concentration at half of the fitted maximal effect.
row,SMILES,Potency
1,COC(=O)C1=C(c2cc3ccccc3o2)C[C@@H]2CC[C@H]1N2C(=O)NC1CCCCC1,20.6 µM (active)
2,CCC(C)(O)C(=O)OC1C(=O)OC2CC3C(C)=CC(=O)C(O)C3(C)C3C4(O)OCC23C1C(C)C4O (stereo not given),0.291 µM (active)
3,CN(C(=O)c1cccc(NC(=O)Cc2cccc([N+](=O)[O-])c2)c1)C1CCCCC1,13 µM (active)
4,O=Cc1cn(Cc2ccc(F)cc2Cl)c2ccccc12,9.2 µM (active)
5,CC[C@H]1CN2CCc3cc(OC)c(OC)cc3[C@@H]2C[C@@H]1C[C@H]1NCCc2cc(OC)c(OC)cc21,0.0231 µM (active)
